Inconclusive results are not listed. Active and inactive are the calls of the source. The call rests on the fitted dose curve; in most records, active means well fitted curve in the direction sought with a large enough effect; inconclusive means small, poorly fitted or top-dose-only effect, or another doubt; inactive means no such curve, though single readings can be large; an effect the other way counts as inactive or inconclusive.
Tests used:
[1] = target: Rap guanine nucleotide exchange factor 3 (Homo sapiens) (UniProt O95398); experiment: Confirmatory qHTS for antagonist of cAMP-regulated guanine nucleotide exchange factor 3 (EPAC1) (AID 1645880); further: nearly all actives have a fitted effect of over 55% in size; further: potency means the concentration at half of the fitted maximal effect
Sequence of Rap guanine nucleotide exchange factor 3 (Homo sapiens) (O95398 whole entry, looked up): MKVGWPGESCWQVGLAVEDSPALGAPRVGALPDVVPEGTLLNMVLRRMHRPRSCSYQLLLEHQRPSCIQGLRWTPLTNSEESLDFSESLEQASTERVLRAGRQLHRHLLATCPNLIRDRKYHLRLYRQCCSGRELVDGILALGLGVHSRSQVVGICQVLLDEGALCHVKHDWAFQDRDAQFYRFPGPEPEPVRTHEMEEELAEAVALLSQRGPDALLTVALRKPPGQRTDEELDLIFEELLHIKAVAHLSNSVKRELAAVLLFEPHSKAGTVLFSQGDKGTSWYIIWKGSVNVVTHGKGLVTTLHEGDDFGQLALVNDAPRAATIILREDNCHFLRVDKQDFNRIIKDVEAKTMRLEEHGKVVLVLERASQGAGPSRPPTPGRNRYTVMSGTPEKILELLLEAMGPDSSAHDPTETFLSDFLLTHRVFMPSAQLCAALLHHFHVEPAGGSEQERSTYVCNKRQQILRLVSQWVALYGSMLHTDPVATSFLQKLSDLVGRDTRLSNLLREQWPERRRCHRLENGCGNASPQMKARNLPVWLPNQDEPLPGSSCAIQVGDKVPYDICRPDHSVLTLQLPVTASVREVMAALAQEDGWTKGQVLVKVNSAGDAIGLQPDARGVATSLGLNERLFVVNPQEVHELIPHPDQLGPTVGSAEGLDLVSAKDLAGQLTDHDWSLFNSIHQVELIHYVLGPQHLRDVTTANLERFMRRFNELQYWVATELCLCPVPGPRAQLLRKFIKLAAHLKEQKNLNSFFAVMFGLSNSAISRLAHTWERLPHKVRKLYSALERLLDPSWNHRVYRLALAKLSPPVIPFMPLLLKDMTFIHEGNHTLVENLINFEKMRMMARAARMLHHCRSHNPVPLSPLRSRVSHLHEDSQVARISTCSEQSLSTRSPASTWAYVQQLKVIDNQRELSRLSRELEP
How it was run: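 Nucleotide exchange uses 100 nM EPAC1, 250 nM RAP1B-BODIPY-GDP and 50 uM GDP, with compounds in a concentration-titration series. After 5 min at room temperature, fluorescence (480 nm ex/540 nm em) is read every 5 min for 30 min. Data are normalized to control ATA and DMSO.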

[2] = target: Rap guanine nucleotide exchange factor 3 (Homo sapiens) (UniProt O95398); experiment: Confirmatory qHTS for agonist of cAMP-regulated guanine nucleotide exchange factor 3 (EPAC1) (AID 1645881); further: nearly all actives have a fitted effect of over 75% in size; further: potency means the concentration at half of the fitted maximal effect;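 on activation: EPAC1 catalysed release of BODIPY-GDP from Rap1B seen as fluorescence loss; 100% = effect of cAMP agonist control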
[3] = target: Rap guanine nucleotide exchange factor 4 (Homo sapiens) (UniProt Q8WZA2); experiment: Confirmatory qHTS for agonist of cAMP-regulated guanine nucleotide exchange factor 4 (EPAC2) (AID 1645884);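 further: nucleotide exchange releases bodipy-GDP from Rap1 and this lowers its fluorescence; on the % scale 0 is the no-effect control and ±100 the full control effect; nearly all actives have a fitted effect of over 65% in size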
Sequence of Rap guanine nucleotide exchange factor 4 (Homo sapiens) (Q8WZA2 whole entry, looked up): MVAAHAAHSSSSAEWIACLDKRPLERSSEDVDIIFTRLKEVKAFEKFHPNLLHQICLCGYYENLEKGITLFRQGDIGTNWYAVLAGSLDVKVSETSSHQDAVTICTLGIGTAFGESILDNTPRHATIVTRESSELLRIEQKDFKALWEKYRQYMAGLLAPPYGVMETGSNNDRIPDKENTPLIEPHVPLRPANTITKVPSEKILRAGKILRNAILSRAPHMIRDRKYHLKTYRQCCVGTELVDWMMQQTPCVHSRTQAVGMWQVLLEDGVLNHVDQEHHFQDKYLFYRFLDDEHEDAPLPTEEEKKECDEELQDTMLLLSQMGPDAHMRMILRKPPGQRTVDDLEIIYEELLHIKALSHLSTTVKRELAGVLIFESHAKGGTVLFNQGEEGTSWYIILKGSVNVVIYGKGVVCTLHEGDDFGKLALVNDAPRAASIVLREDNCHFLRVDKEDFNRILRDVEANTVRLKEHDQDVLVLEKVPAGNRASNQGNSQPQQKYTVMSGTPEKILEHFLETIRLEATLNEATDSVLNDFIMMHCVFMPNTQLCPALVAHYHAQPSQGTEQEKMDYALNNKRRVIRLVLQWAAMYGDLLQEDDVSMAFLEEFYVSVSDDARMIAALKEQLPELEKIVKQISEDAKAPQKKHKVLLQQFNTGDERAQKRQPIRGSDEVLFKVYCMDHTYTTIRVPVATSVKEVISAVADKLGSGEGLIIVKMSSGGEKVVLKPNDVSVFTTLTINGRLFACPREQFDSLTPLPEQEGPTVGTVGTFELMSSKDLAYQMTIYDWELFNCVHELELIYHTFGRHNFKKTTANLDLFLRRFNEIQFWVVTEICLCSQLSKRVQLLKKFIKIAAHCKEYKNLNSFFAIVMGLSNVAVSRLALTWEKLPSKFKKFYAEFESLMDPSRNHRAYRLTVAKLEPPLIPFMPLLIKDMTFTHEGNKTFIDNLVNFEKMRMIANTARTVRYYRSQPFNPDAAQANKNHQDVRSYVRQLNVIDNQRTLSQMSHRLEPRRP

[4] = target: Rap guanine nucleotide exchange factor 4 (Homo sapiens) (UniProt Q8WZA2); experiment: Confirmatory qHTS for antagonist of cAMP-regulated guanine nucleotide exchange factor 4 (EPAC2) (AID 1645885); further: nearly all actives have a fitted effect of over 25% in size; further: potency means the concentration at half of the fitted maximal effect; on activity change, negative = inhibition: on the % scale 0 is the no-effect control and ±100 the full control effect
[5] = target: Rap guanine nucleotide exchange factor 3 (Homo sapiens) (UniProt O95398); experiment: Counterscreen qHTS for antagonist of cAMP-regulated guanine nucleotide exchange factor 3 (EPAC1) (AID 1645888);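 further: fluorescence loss as bound BODIPY-GDP is released from Rap1B; % of control where 0% means no effect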
How it was run: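 Rap1B–BODIPY-GDP (250 nM) with 50 uM GDP; compounds pin-transferred to 9.74 nM–152 uM final (activator) or from 7.32 nM upwards (inhibitor). Fluorescence Ex/Em 480/540 nm read at 5 and 30 min, then after adding cAMP or buffer, at room temperature.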

COc1ccccc1Sc1nc(-c2ccccc2)ncc1OC
inactive: Potency [1] | Potency [2] | activation [3] 11.6% [at 17.1 µM, percent relative to cAMP agonist control] | Potency [4] | activity change, negative = inhibition [5] 8.06% [at 30.8 µM]

COc1ccccc1C(CC(=O)N1CCCC1)c1ccc2c(c1)OCO2 (stereo not given)
inactive: Potency [1] | Potency [2] | activation [3] 2.08% [at 17.1 µM, percent relative to cAMP agonist control] | Potency [4] | activity change, negative = inhibition [5] -9.86% [at 30.8 µM]

CCCn1c(CN2CCN(C(=O)c3ccco3)CC2)nc2c1c(=O)n(C)c(=O)n2C
active: Potency [4] 10.7 µM
inactive: Potency [1] | Potency [2] | Potency [3] | Potency [5]

CC(CCc1ccccc1)NC(=O)C1CCN(C(=O)c2sccc2-n2cccc2)CC1 (stereo not given)
inactive: Potency [1] | Potency [2] | Potency [3] | Potency [4] | Potency [5]

CCC(=Cc1ccccc1OC)c1ccncc1
inactive: Potency [1] | Potency [2] | Potency [3] | Potency [4] | Potency [5]

CC1Oc2ccc(C#N)cc2N(Cc2ccccc2OC(F)(F)F)C1=O (stereo not given)
inactive: Potency [1] | Potency [2] | activation [3] 4.28% [at 17.1 µM, percent relative to cAMP agonist control] | Potency [4] | activity change, negative = inhibition [5] -10.7% [at 30.8 µM]

COc1ccc(C2=NN(c3nc4ccccc4s3)C(=O)C2)cc1
inactive: Potency [2] | Potency [3] | Potency [4] | Potency [5]
active: Potency [1] 75.7 µM

CC(C(=O)NC1CC(C)(C)NC(C)(C)C1)c1ccc([N+](=O)[O-])cc1 (stereo not given)
inactive: Potency [1] | Potency [2] | Potency [3] | Potency [4] | Potency [5]

O=C(Nc1ccccc1C(F)(F)F)N1CCC(CN2CCc3ccccc3C2)CC1
inactive: Potency [1] | Potency [2] | Potency [3] | Potency [4] | Potency [5]

CCOC(=O)C1CCN(C(c2cc(OC)c(OC)c(OC)c2)c2sc3nc(C)nn3c2O)CC1 (stereo not given)
inactive: Potency [1] | Potency [2] | activation [3] 3.51% [at 17.1 µM, percent relative to cAMP agonist control] | Potency [4] | activity change, negative = inhibition [5] -38.9% [at 30.8 µM]

C#CC(c1ccccc1)(c1ccccc1)n1ccnc1
inactive: Potency [1] | Potency [2] | Potency [3] | Potency [4] | Potency [5]

O=C(/C=C/c1ccccc1)c1cc(Br)ccc(=O)c1O
inactive: Potency [2] | Potency [3] | Potency [4] | Potency [5]
active: Potency [1] 12 µM

CC1(C(=O)NS(=O)(=O)c2ccc(Cl)s2)CCN1C(=O)C1(c2ccc(Cl)cc2)CC1 (stereo not given)
inactive: Potency [2] | activation [3] 0% [at 17.1 µM, percent relative to cAMP agonist control] | Potency [4] | activity change, negative = inhibition [5] -17.9% [at 30.8 µM]
active: Potency [1] 14.1 µM

COC(=O)c1ccccc1NC1=C/C(=N\S(=O)(=O)c2ccc(C(=O)O)cc2)c2ccccc2C1=O
inactive: Potency [2] | activation [3] 7.9% [at 17.1 µM, percent relative to cAMP agonist control] | Potency [4] | activity change, negative = inhibition [5] 14.1% [at 30.8 µM]
active: Potency [1] 22.4 µM

Cc1ccc(-c2cn3c(n2)sc2cc(C(=O)NCCC4=CCCCC4)ccc23)c(C)c1
inactive: Potency [1] | Potency [2] | Potency [3] | Potency [4] | Potency [5]

Cc1c(C(=O)NCCO)sc2nc3n(c(=O)c12)CCC3
inactive: Potency [1] | Potency [2] | Potency [3] | Potency [4] | Potency [5]

O=C(O)c1ccc(S(=O)(=O)/N=C2\C=C(Nc3ccccc3F)C(=O)c3ccccc32)cc1
active: Potency [1] 30.1 µM
inactive: Potency [2] | Potency [3] | Potency [4] | Potency [5]

O=C(CSc1nnc(-c2cccnc2)n1CCc1ccccc1)NCc1ccccc1
inactive: Potency [1] | Potency [2] | activation [3] 4.59% [at 17.1 µM, percent relative to cAMP agonist control] | Potency [4] | activity change, negative = inhibition [5] -2.95% [at 30.8 µM]

O=C(O)CCCCCN1C(=O)/C(=C/c2cn(-c3ccccc3)nc2-c2cccs2)SC1=S
inactive: Potency [1] | activation [3] 17.7% [at 17.1 µM, percent relative to cAMP agonist control] | Potency [4] | activity change, negative = inhibition [5] 39% [at 30.8 µM]
active: Potency [2] 79.4 µM

COc1ccc(Cl)cc1N(C)C(=O)Cc1noc2ccc(C)cc12
inactive: Potency [1] | Potency [2] | Potency [3] | Potency [4] | Potency [5]

O=C1NC(=Nc2ccccc2Cl)S/C1=C\c1cc([N+](=O)[O-])ccc1O
active: Potency [1] 53.6 µM | Potency [4] 26.9 µM
inactive: Potency [2] | Potency [3] | Potency [5]

CSc1nnc(-c2ccccc2)c(-c2ccccc2)n1
inactive: Potency [1] | Potency [2] | Potency [3] | Potency [5]
active: Potency [4] 19 µM

O=C(c1ccco1)N(Cc1cccc([N+](=O)[O-])c1)c1ccc(Br)cc1
inactive: Potency [1] | Potency [2] | Potency [3] | Potency [4] | Potency [5]

Cc1ccc(N(CCC#N)C(=O)COC(=O)c2ccccc2SCC(=O)N2CCCC2)cc1
inactive: Potency [1] | Potency [2] | Potency [3] | Potency [4] | Potency [5]

CCOc1ccc(C(=O)Nc2ccc3c(c2)N(C(C)=O)CCC3)cc1OCC
inactive: Potency [1] | Potency [2] | Potency [3] | Potency [4] | Potency [5]

Cc1ccc(Cl)c2c1N[C@@H](c1ccc(C(=O)O)cc1)[C@H]1CC=C[C@@H]21
inactive: Potency [2] | Potency [3] | Potency [4] | Potency [5]
active: Potency [1] 84.9 µM

Cc1ccc(S(=O)(=O)N2CCCCC2c2cccnc2)c(C)c1C (stereo not given)
inactive: Potency [1] | Potency [2] | activation [3] 14.9% [at 17.1 µM, percent relative to cAMP agonist control] | Potency [4] | activity change, negative = inhibition [5] 2.73% [at 30.8 µM]

CCCCN1C(=O)C(CC(=O)NC2CCCCC2)CC(C(=O)N2CCCCCC2)=C1C (stereo not given)
inactive: Potency [1] | Potency [2] | activation [3] 8.48% [at 17.1 µM, percent relative to cAMP agonist control] | Potency [4] | activity change, negative = inhibition [5] -2.29% [at 30.8 µM]

CN1C(=O)Cc2cc(S(=O)(=O)N3CCN(c4ccccc4F)CC3)ccc21
inactive: Potency [1] | Potency [2] | Potency [3] | Potency [4] | Potency [5]

O=C(CCNC(=O)c1ccccc1Cl)NCC(c1ccc(F)cc1)N1CCOCC1 (stereo not given)
inactive: Potency [1] | Potency [2] | Potency [3] | Potency [4] | Potency [5]

Oc1ccc(Br)cc1C=Nc1cccn2cc(-c3ccccc3)nc12
active: Potency [1] 84.9 µM | Potency [4] 75.7 µM
inactive: Potency [2] | Potency [3] | Potency [5]

COc1ccc(CNC(=O)C(=O)Nc2ccc(OC)cc2OC)cc1
inactive: Potency [1] | Potency [2] | Potency [3] | Potency [4] | Potency [5]

COc1ccc(OC)c(/C=C2\N=C(c3ccccc3)OC2=O)c1
inactive: Potency [1] | Potency [2] | Potency [3] | Potency [4] | Potency [5]

COc1ccc([N+](=O)[O-])cc1NC(=S)Nc1ccccc1
inactive: Potency [1] | Potency [2] | Potency [3] | Potency [4] | Potency [5]

CCC1CCCCN1CCCNC(=O)c1csc2c1CCCCC2 (stereo not given)
inactive: Potency [1] | Potency [2] | Potency [3] | Potency [4] | Potency [5]

Oc1ccc(C2=Nn3c(nnc3-c3ccco3)SC2)cc1O
active: Potency [1] 16.9 µM
inactive: Potency [2] | Potency [3] | Potency [4] | Potency [5]

COCCn1c(=N)c(C(=O)NC2CCCC2)cc2c(=O)n3cc(C)ccc3nc21
inactive: Potency [1] | Potency [2] | Potency [3] | Potency [4] | Potency [5]

Cn1c(=O)c2c(-c3ccccc3Br)n(CCc3ccccc3)cc2n(C)c1=O
inactive: Potency [1] | Potency [2] | Potency [3] | outcome [4] inactive [at 12.7 µM] | Potency [5]

O=C(O)c1[nH]c2ccccc2c1C(c1cc(Br)ccc1O)c1c(C(=O)O)[nH]c2ccccc12
active: Potency [1] 39.8 µM
inactive: Potency [2] | activation [3] 11.5% [at 17.1 µM, percent relative to cAMP agonist control] | Potency [4] | activity change, negative = inhibition [5] -16.3% [at 30.8 µM]

O=C(c1ccco1)N(Cc1ccc([N+](=O)[O-])cc1)c1ccc(Br)cc1
inactive: Potency [1] | Potency [2] | activation [3] -0.906% [at 17.1 µM, percent relative to cAMP agonist control] | Potency [4] | activity change, negative = inhibition [5] 10.5% [at 30.8 µM]

CCCN1CCN(S(=O)(=O)c2ccc3c(c2)NC(=O)C(C)C(=O)N3)CC1 (stereo not given)
inactive: Potency [1] | Potency [2] | Potency [3] | Potency [4] | Potency [5]

O=C(O)CN1C(=O)/C(=C\c2cc(Br)ccc2OCc2ccccc2F)SC1=S
active: Potency [1] 35.5 µM
inactive: Potency [2] | activation [3] 4.56% [at 17.1 µM, percent relative to cAMP agonist control] | Potency [4] | activity change, negative = inhibition [5] 18.9% [at 30.8 µM]

CCOC(=O)c1cccc(NC(=O)N2CCC(CN3CCCCCC3)CC2)c1
inactive: Potency [1] | Potency [2] | Potency [3] | outcome [4] inactive [at 12.7 µM] | Potency [5]

CC(=O)Nc1ccc(S(=O)(=O)NCCC(=O)Nc2cc(C)ccn2)cc1
inactive: Potency [1] | Potency [2] | Potency [3] | Potency [4] | Potency [5]

Cc1ccc2nc(-c3ccccc3)c(Cc3ccccn3)n2c1
inactive: Potency [1] | Potency [2] | Potency [3] | Potency [4] | Potency [5]

Cc1c(Cl)cccc1NC(=O)CN(CCc1ccccc1)S(=O)(=O)c1ccccc1
inactive: Potency [1] | Potency [2] | Potency [3] | Potency [4] | Potency [5]

O=C(c1ccco1)N(Cc1ccc([N+](=O)[O-])cc1)c1ccc(Cl)cc1
inactive: Potency [1] | Potency [2] | Potency [3] | Potency [4] | Potency [5]

Cc1cc(Nc2cccc(C(F)(F)F)c2)nc2ccc(NC(=O)c3ccc(N(C)C)cc3)cc12
inactive: Potency [1] | Potency [2] | Potency [3] | Potency [4] | Potency [5]

— PubChem BioAssay (NCATS)
